BAZ2B inh – qHTS Assay for Inhibitors of BAZ2B; 360,000 compounds, 4.4% hits; Potency, µM (highest dose often 114 µM), inactives show at the highest dose activity change, negative = inhibition, hits mostly inhibitors; AID 504333, 2011; Bromodomain adjacent to zinc finger domain protein 2B (Homo sapiens), Q9UIF8; AlphaScreen BAZ2B-H3K14Ac peptide displacement; note: potency is the fitted concentration of half-maximal effect; % is set by controls: 0 for no effect and ±100 for the full control effect; nearly all actives have a fitted effect of over 60% in size
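BAZ2B 50 nM plus b-H3(5-23)K14Ac 50 nM, PBS pH 7.4/0.01% Tween-20, 30 min RT; compound added (max 110 uM), 30 min RT; streptavidin donor/Ni-chelate acceptor beads 10 ug/mL final, 20 min dark; AlphaScreen read.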
JMJD2E inh – qHTS Assay for Inhibitors of Human Jumonji Domain Containing 2E (JMJD2E); JMJD2E catalytic domain, FDH-coupled NADH fluorescence (FDH is formaldehyde dehydrogenase); 230,000 compounds, 1.6% hits; Potency, µM (titrated, usually from 57.1 µM), for inactives: at the highest dose activity change, negative = inhibition, actives largely listed as inhibitors; Lysine-specific demethylase 4E (Homo sapiens), B2RXH2; active = well fitted inhibition curve with a large enough effect, not every such curve was filed as active; inconclusive = small, poorly fitted or top-dose-only effect, or another doubt; inactive = no such curve, though single readings can be large or run the other way;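 note: potency is the fitted concentration of half-maximal effect; 0% = wells with enzyme and -100% = buffer wells without enzyme; nearly all actives have a fitted effect of over 50% in size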
L3MBTL1 block – qHTS Assay for the Inhibitors of L3MBTL1; AlphaScreen L3MBTL1–H3K9me1 peptide binding; Potency, µM (titrated, usually from 57.1 µM), without a hit: at the highest dose activity, negative = inhibition, most hits filed as inhibitors; 230,000 compounds, 0.66% hits; note: potency is the fitted concentration of half-maximal effect; % is set by controls: 0 for no effect and ±100 for the full control effect; nearly all actives have a fitted effect of over 60% in size
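L3MBTL1 50 nM + b-AHA-H3(1-15)K9me1 75 nM, 30 min RT; compound added, 30 min RT; streptavidin donor/Ni-chelate acceptor beads 10 ug/mL each final, 30 min RT dark; AlphaScreen read.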
PI5P4K alpha inh – qHTS for Inhibitors of phosphatidylinositol 5-phosphate 4-kinase (PI5P4K) | PI5P4Kalpha enzyme, ADP-Glo luminescence, 60 min; hits give low values | max response, % | 330,000 compounds, 1.2% hits | AID 652105, 2013; active = max response of -50% or lower; inconclusive = between -30% and -50%; inactive = -30% or higher; note: value at the top dose of about 77 µM; % is set by controls: 0 for no effect and ±100 for the full control effect
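Enzyme plus substrate dispensed, test compounds pinned in, then ATP (5 microM final) added. After 60 min at RT, ADP-Glo reagent 1 for 45 min and reagent 2 for 30 min preceded luminescence imaging.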
JMJD2A Tudor – qHTS Assay for Inhibitors of JMJD2A-Tudor Domain; Potency, µM (doses to about 114 µM), for the others: top-dose activity change, negative = inhibition, hits mostly inhibitors; AID 504339, 2011; 390,000 compounds, 4.4% hits; AlphaScreen JMJD2A-Tudor / H3K4me3 peptide binding; note: potency is the fitted concentration of half-maximal effect; % is set by controls: 0 for no effect and ±100 for the full control effect; nearly all actives have a fitted effect of over 50% in size
Target sequence (O75164 whole entry, looked up, the tested form may be a part): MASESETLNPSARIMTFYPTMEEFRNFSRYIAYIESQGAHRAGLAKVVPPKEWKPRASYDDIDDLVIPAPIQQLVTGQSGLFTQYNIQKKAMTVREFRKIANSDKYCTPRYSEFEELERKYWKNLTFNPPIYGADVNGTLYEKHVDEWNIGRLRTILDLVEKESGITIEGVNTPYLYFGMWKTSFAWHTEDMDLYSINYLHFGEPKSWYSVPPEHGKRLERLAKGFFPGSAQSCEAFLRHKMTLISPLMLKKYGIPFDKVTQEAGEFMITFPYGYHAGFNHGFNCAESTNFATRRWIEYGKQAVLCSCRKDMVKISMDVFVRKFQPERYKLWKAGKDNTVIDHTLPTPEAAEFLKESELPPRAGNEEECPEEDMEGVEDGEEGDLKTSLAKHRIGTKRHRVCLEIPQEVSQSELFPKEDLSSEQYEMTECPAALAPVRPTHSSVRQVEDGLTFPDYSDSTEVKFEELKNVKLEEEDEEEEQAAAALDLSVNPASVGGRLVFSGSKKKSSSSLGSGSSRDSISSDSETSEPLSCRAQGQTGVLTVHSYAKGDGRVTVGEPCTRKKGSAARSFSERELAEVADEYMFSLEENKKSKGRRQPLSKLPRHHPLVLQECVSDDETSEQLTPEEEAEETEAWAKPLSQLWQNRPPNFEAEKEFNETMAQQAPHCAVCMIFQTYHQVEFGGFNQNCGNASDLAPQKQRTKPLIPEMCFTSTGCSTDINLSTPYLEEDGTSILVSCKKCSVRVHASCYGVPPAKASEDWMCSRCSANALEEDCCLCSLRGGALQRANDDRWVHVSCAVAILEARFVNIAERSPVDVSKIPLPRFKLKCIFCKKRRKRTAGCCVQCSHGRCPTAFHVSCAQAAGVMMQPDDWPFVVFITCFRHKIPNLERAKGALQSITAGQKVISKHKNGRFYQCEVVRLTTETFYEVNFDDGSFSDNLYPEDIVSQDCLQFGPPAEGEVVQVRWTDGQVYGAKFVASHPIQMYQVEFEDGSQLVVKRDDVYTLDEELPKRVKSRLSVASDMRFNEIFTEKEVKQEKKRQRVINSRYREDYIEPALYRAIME
HP1b chromo inh – HTS for Inhibitors of HP1-beta Chromodomain Interactions with Methylated Histone Tails; Chromobox protein homolog 1 (Homo sapiens), P83916; AlphaScreen HP1-beta / biotin-H3K9me3 peptide binding; Potency, µM (titrated, usually from 114 µM), without a hit: top-dose activity change, negative = inhibition, hits mostly inhibitors; 390,000 compounds, 0.56% hits; note: potency is the fitted concentration of half-maximal effect; nearly all actives have a fitted effect of over 70% in size
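HP1-beta protein (50 nM final) preincubated 30 min at room temperature with biotinylated H3(1-18)K9me3 peptide (50 nM) in PBS pH 7.4, 0.01% Tween-20, then compound added for 30 min. AlphaScreen streptavidin donor/nickel chelate acceptor beads (10 ug/mL final), 30 min dark, luminescence read.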
Starred values were filed as active, the others as inactive; ? = inconclusive; . = no result given; ! = not active in a repeat; [ ] = another dose, or the depositor's remark. Shown are actives, neighbours in structure and some others; about 5.7% of the full set was active somewhere. Unless noted, calls come from the whole dose curve; as a rule, active = well fitted inhibition curve with a large enough effect; inconclusive = small, poorly fitted or top-dose-only effect; inactive = no such curve, though single readings can be large or run the other way.

SMILES	BAZ2B inh	JMJD2E inh	L3MBTL1 block	PI5P4K alpha inh	JMJD2A Tudor	HP1b chromo inh
CCOc1ccccc1N(C)C(=O)c1sc2nc3n(c(=O)c2c1C)CCCC3	50µM*	.	.	.	-21%	97%
CCOC(=O)c1c(N2C(=O)CC(Sc3ccccc3C(=O)O)C2=O)sc(C)c1C (stereo unspecified)	50µM*	1%	.	-3	-24%	-4%
O=C(CN1CCN(Cc2ccccc2)CC1)N/N=C/c1cccs1	?	-7%	?	4	-11%	47%
CC(=O)Nc1nc2n(n1)C(c1ccc(F)cc1)C=C(c1ccc(Cl)cc1)N2 (stereo unspecified)	?	.	.	.	-6%	63%
CC(C)=CCc1c2c(c3occ(-c4ccc(O)cc4)c(=O)c3c1O)C=CC(C)(C)O2	?	-10%	-12%	140	?	-12%
COCCNC(=S)N1CCN(c2nc(-c3ccc(F)cc3)cs2)CC1	?	.	-11%	1	-35%	1%
COc1ccc(CNS(=O)(=O)c2csc(C(N)=O)c2)cc1OC	-8%	.	.	-1	32µM*!	26%
CC(C)(C)Nc1oc(-c2ccccc2)nc1-c1ccccc1F	.	3%	.	.	.	.
Cc1nn(S(=O)(=O)c2ccc(C(C)(C)C)cc2)c(C)c1S(=O)(=O)N1CCCCCC1	-26%	.	.	.	-28%	20%[57 µM]
CC(C)(C)NC(=O)C(c1cccc2ccccc12)n1c(=O)c(-c2ccco2)nc2ccccc21 (stereo unspecified)	.	.	.	-61*	.	.
COc1ccc(-c2nc(C#N)c(N3CCc4ccccc4C3)o2)cc1OC	7.1µM*	?	-30%	.	?	-38%
Cc1ccc(C(=O)CSc2nccn2-c2ccccc2)cc1	56µM*	-5%	-27%	5	?	?
COc1ccc(CN2CCCCCC2)cc1OC	.	.	.	-10	?	-23%
O=C(Cc1cccs1)N/N=C\c1ccc([N+](=O)[O-])s1	?	-19%	.	-28	-28%	6%
N#Cc1c(-c2cccnc2)c2c([nH]c1=O)-c1ccccc1OC2	6%	?	5%	-59*	3%	38%
C[n+]1ccccc1/C=C1\Sc2ccccc2N1CCO	?	.	-5%	-10	?	33%
CCN(CC)C(=O)c1cccc(-c2csc(C(O)(c3ccccc3)C(F)(F)F)n2)c1 (stereo unspecified)	.	.	.	4	.	.
O=C(CCC(=O)N1CCN(c2ccccn2)CC1)c1cccs1	.	.	-5%	-1	-2%	21%
COc1ccccc1N=C1NC(=O)/C(=C/c2ccc(N(C)C)cc2)S1	45µM*	.	?	-5	?	-21%
Cc1ccnc(NC(=O)Cc2ccc([N+](=O)[O-])cc2)c1	50µM*	-5%	2%	0	-3%	33%
COc1ccc(/C=C2\SC(=S)N(CCC(=O)Nc3ccc(C(=O)O)cc3)C2=O)cc1	35µM*	.	-4%[2.29 µM]	0	-101%	50µM*
COc1ccc(NC(=O)CSc2nnc(NC(=O)Nc3ccc(OC)cc3)s2)cc1	-18%	.	.	.	-11%	33%
COc1cccc(-c2nnc(-c3ccco3)o2)c1	5%	?	-2%	-29	50µM*	-2%
CCC(C)(C)NC(=O)CN(C(=O)C(=O)Nc1ccc2c(c1)OCCO2)C1CC1	-30%	.	.	-8	-8%	4%
COc1cc(OC)c(N(C)C(=O)c2sc3nc4n(c(=O)c3c2C)CCCC4)cc1Cl	-5%	.	.	.	21%	129%
SMILES	BAZ2B inh	JMJD2E inh	L3MBTL1 block	PI5P4K alpha inh	JMJD2A Tudor	HP1b chromo inh
COc1cc(C)ccc1OCCOCCN(C)Cc1ccccc1	?	?	2%	0	3.2µM*	?
COc1ccccc1N(C)S(=O)(=O)c1ccc(C(=O)OCC(=O)NCCC2=CCCCC2)cc1	2%	-2%	8%	-1	3%	54%
CCN(CC)CCNc1ccc(C)c2sc3ccc(O)cc3c(=O)c12	.	.	.	2	22µM*	?
Cc1ccc(OC(C)C(=O)Nc2ccc3c(c2)n(C)c(=O)n3C)c(C)c1 (stereo unspecified)	56µM*	.	-2%	-7	-21%	10%
CCN1C(=O)/C(=C\c2ccc(-c3cccc(C(=O)OC)c3)o2)SC1=Nc1ccc(C(=O)O)cc1	-36%	.	-11%	.	.	.
O=c1[nH]c(Nc2ccc3c(c2)OCCO3)nnc1Cc1ccccc1	-8%	21%	4%	-13	?	-3%
Cc1ccc(-n2ncc3c(N4CCN(c5ccc(F)cc5)CC4)ncnc32)cc1	-1%	.	.	.	6%	53%
COc1ccc(-c2cc3ccc(O)c(CN4CCN(CCO)CC4)c3oc2=O)cc1OC	8%	.	.	.	2%	26%[57 µM]
CCOc1ccc(NC(=O)c2nn(C)c(C(=O)Nc3ccc(OCC)cc3)c2[N+](=O)[O-])cc1	10%	.	3%[2.29 µM]	-5	-12%	7%
Cc1ccc(C)c(CS(=O)(=O)c2cn(CC(=O)N(C(C)C)C(C)C)c3ccccc23)c1	4%	.	.	.	12%	43%
CC(=O)c1ccc(N2CCN(CC3CCCCC3)CC2)cc1	?	.	-1%	-8	35µM*	?
NC1=C(Cl)C(=O)c2ccc(S(N)(=O)=O)cc2C1=O	.	.	.	?	-16%	3%
CN(C)CCC[C@@]1(c2ccc(F)cc2)OCc2cc(C#N)ccc21	.	-2%	.	-5	35µM*	?
COc1cc(CNc2cccc3[nH]c(C(F)(F)F)nc23)cc(OC)c1	?	.	.	-11	50µM*	28%
CC1=NC(=O)C(N=Nc2cccc(O)c2)N1c1ccccc1 (stereo unspecified)	20µM*	-9%	.	.	32µM*	?
Cc1n(CC(O)COC2CCCCC2)c2ccccc2[n+]1C (stereo unspecified)	6%	1%	-3%	-10	79µM*	5%
CC(C)COP(=O)(c1ccc(N(C)C)cc1)C(O)c1ccc(N(C)C)cc1 (stereo unspecified)	-36%	.	.	-5	?	1%
CNc1ncnc(Sc2nc(N)nc3nc[nH]c23)c1[N+](=O)[O-]	.	.	.	-23	32µM*	28%
Cc1ccc([N+](=O)[O-])c(OCCN2CCc3ccccc3C2)c1	50µM*	.	-3%	1	20µM*	?
Cc1cccc(N2CCN(C(=O)c3cc(S(=O)(=O)N4CCC(C)CC4)cn3C)CC2)c1C	?	.	.	.	?	7%[57 µM]
COc1ccc(NC(=S)Nc2cc(-c3ccccc3)[nH]n2)cc1Cl	?	-12%	-30%	.	56µM*	?

Screening results deposited in PubChem BioAssay by National Center for Advancing Translational Sciences (NCATS).
